According to the supplement of paper PMC6555819:

Key:
Test in all cases: PBM binding z-score (relative to random genomic background probes); higher = stronger binding; sequences stand for … in GC…GCGATTGACAGCGTAGAATGAAGG
[1] = tested on: PPARg:RXRa DBDmut IVT, anti-RXR (DBD mutation: RXRa K156A/R161A, NR concentration 270 nM, RXRa partner concentration 90 nM)
Summary of the method: (§1)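 For binding z-scores, the reference was random background probes on custom Agilent 4×180K protein-binding microarrays. These arrays were incubated 1 h with ligand-free nuclear receptor dimers in PBS pH 7.4, 2% milk, 0.02% Triton X-100, 1 mM DTT, 0.2 mg/mL BSA and 0.4 mg/ml salmon testes DNA. Fluorescence was scanned after antibody detection of each partner (one per run) and regression-normalized.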

[2] = tested on: PPARg:RXRa IVT, anti-PPARg (NR concentration 270 nM, RXRa partner concentration 90 nM)
Summary of the method: as §1

[3] = tested on: PPARg DBDmut:RXRa IVT, anti-PPARg (DBD mutation: PPARg1 K132A/R137A, NR concentration 270 nM, RXRa partner concentration 90 nM)
Summary of the method: as §1

[4] = tested on: PPARg DBDmut IVT, anti-PPARg (DBD mutation: PPARg1 K132A/R137A, NR concentration 270 nM)
Summary of the method: as §1

[5] = tested on: PPARg homodimer (NR concentration 180 nM)
Summary of the method: as §1

[6] = tested on: PXR:RXRa (NR concentration 270 nM, RXRa partner concentration 90 nM)
Summary of the method: as §1

[7] = tested on: PXR homodimer (NR concentration 270 nM)
Summary of the method: as §1

[8] = tested on: RARa:RXR (NR concentration 270 nM, RXRa partner concentration 90 nM)
Summary of the method: as §1

[9] = tested on: RARa homodimer (NR concentration 270 nM)
Summary of the method: as §1

[10] = tested on: RARb:RXRa (NR concentration 270 nM, RXRa partner concentration 90 nM)
Summary of the method: as §1

Sequence	PBM binding z-score [1]	PBM binding z-score [2]	PBM binding z-score [3]	PBM binding z-score [4]	PBM binding z-score [5]	PBM binding z-score [6]	PBM binding z-score [7]	PBM binding z-score [8]	PBM binding z-score [9]	PBM binding z-score [10]
CATACAGGGTCAGCTAGGCCATAGTAGGGACGGC	0.879	2.3	0.763	0.466	1.7	2.69	0.334	3.47	0.85	4.01
CAAACTAGGACACAGAGGTCAAAGTCCGTGCGTA	6.49	6.69	3.32	2.78	5.68	6.16	7.13	6.38	1.48	4.28
AGTCAAAGTTCCTCTAGGTAACGTAAGATATGCT	-0.227	1.14	-0.00849	0.378	-0.0696	0.0815	-0.225	0.241	0.00507	0.881
GGAACGAGGGCAAGTTGATATCAGAGTTTGATGG	3.98	2.65	0.634	0.177	0.61	0.864	0.655	0.687	-0.152	2.57
TCAGGCAGGTGAAGGTAACTCAGGTACGCAGTCG	1.55	1.14	-0.774	-0.917	0.554	0.0794	-0.029	0.355	-0.103	0.92
ACTATTAGTTGGCTTAGGGCAACCGATACGACGC	0.277	0.0103	0.854	1.29	0.354	-0.139	0.29	0.151	0.786	0.506
TTACCAAGGTGAAGATCGTTGATCCCTCTGTAGA	1.37	1.92	0.401	0.0725	0.177	0.123	-0.895	0.533	-0.66	1.26
TCATATAGGTAATACAGGTTAAAGTCGGCATCTA	4.34	3.27	1.19	1.83	1.52	1.32	0.749	1.97	1.97	0.992
ACCCGGAGGACAAAGGTCAGAGCTACGCCAGTGA	0.224	2.99	-0.0126	-0.296	2.98	4.14	0.302	5	0.962	4.51
CCGACTGGGGCATAAGGTTACCATAAGCCAGCCC	2.93	3.01	-0.979	-1.34	0.447	0.164	-0.32	1.11	-0.464	1.66
CGTCCAAGGTCAATGCTAGGTCATTGAAAGCATT	3.36	3.99	1.51	0.205	6.45	5.79	3.15	6.69	1.7	5.19
ACAGACAGGTGATGAAGGTAACGCAGGCTATCAT	-0.0406	0.365	-0.0492	0.0429	-0.243	-0.376	0.103	-0.27	-0.271	0.179
ATCTCTATGTAAAGATAGTTCAGTGAATGCAAAT	-0.623	-0.061	0.754	1.67	0.106	0.604	0.457	0.433	0.866	0.242
TCTTGTAGATCAAGCAGATTAAGAAAGCCTGAGT	1.46	0.135	-0.162	0.384	-0.288	0.232	-0.000804	0.536	-0.326	-0.301
CGAACTAGCTCATTGACAGGACAGTGAATAGTAA	-0.0116	-0.052	0.48	0.24	-0.35	-0.133	0.129	0.164	0.183	-0.386
ACAGACAGGTGATGAAGGTAACCCAGGCTATCAT	-0.12	0.789	0.463	0.0514	0.225	-0.103	-0.0491	0.412	-0.333	0.413
CGTCCTAGGTCAGAGAGGTCAGTGAATGCCGAGT	2.86	3.03	-0.901	-1.15	5.14	4.85	8.52	4.68	2.45	4.4
CTTCCAAGGTCAAAGGTCAGTGAAGAGATGACGG	4.31	5.99	1.55	2.25	5.02	7.21	2.73	8.8	3.33	5.92
ACTAGCAGGCCAAGGTTCACTCAAGATTAGTCCG	1.19	2.08	-0.0687	-0.0109	0.515	1.36	0.191	1.35	0.0605	1.62
TATACAGGGGCAAAGGCCAGAGTACGAATGTCGA	0.641	2.72	1.72	2.01	1.16	0.577	0.087	0.592	0.364	2.1
ACTATTAGTTGAATTAGGGCAACCGATACGACGC	2.66	3.69	1.92	1.76	1.34	-0.0416	0.205	0.264	1.47	0.87
AATACAGGGTCATCGTAGGCCAGAGTTCGCACAG	2.96	4.45	1.89	1.85	3.53	5.76	2.02	5.59	0.95	4.33

Sequence	PBM binding z-score [1]	PBM binding z-score [2]	PBM binding z-score [3]	PBM binding z-score [4]	PBM binding z-score [5]	PBM binding z-score [6]	PBM binding z-score [7]	PBM binding z-score [8]	PBM binding z-score [9]	PBM binding z-score [10]
TGGCAAAGTTCAAAGGTAACGTAAGTATCCACAC	-0.0424	3.1	0.662	1.12	3.45	5.58	4.43	6.87	1.43	5.11
TCATATAGGTAAATGCCAGGTGAAAGTCCGATCT	4.32	2.79	1.11	0.542	0.867	0.553	0.292	1.21	0.678	0.624
GCGAGTGGGGCAAAGCAGGTTACCATAAGGTTGG	3.82	2.88	-0.867	-0.658	0.436	0.562	-0.254	0.873	0.0402	1
GTACCAAGGTGAATAGGCCGTTGATGAGTAGGCG	1.64	2.14	-0.316	-0.431	0.326	0.0653	-0.287	0.238	0.218	1.36
GATACAGGGTCAGCTAGAGGCCAGAGTATGGAAA	1.03	2.29	0.139	0.0351	3.5	3.49	-0.262	4.85	0.574	4.22
ATTATTAGTTGAGACGAGGGCAACCGATAGGTTG	0.469	1.43	1.76	1.3	1.77	1.72	1.69	1.4	2.49	1.48
CTACCAAGGCGAACAAGGTCGTTGATTACTATTC	0.161	-0.119	-0.0454	0.0113	0.33	1.25	0.453	1.16	0.111	0.395
TCAGACAGGTCAAGGTAACTCAGGTACGCAGTCG	2.85	2.73	0.0851	0.283	1.88	2.46	0.321	3.37	0.676	4.31
ATCGTAAGGTCGACGAGGTGAGTATACACCGTTT	0.226	1.61	0.856	0.0648	0.926	2.17	0.476	2.39	0.139	3.08
TCTGCTAGGTCAGTTGGTCAGCTCACGAGCTGCC	3.21	3.07	0.484	0.713	-0.202	0.341	-1.06	0.601	-1.19	3.18
AGAACGAGGGCAATGGGTTGATAGCACGGGTGGC	3.27	3.01	0.598	-0.394	1.19	1.48	4.66	0.466	0.403	2.4
TCTTGTAGATCAACAGGACGTTAAGAAAGATCGA	1.79	0.305	0.99	0.998	0.259	0.135	-0.241	0.574	0.262	-0.11
ATCGAAAGGTCGTGAGGTCAGTATACAGAAAGGC	0.335	2.89	1.16	0.766	3.48	5.08	0.97	5.65	1.02	5.02
TCGAGTAGGCTACCAATGGGGCATTCAGCTTTCT	1.55	0.414	-0.67	-1.72	-1.23	-0.438	-0.888	-0.72	-1.3	-0.208
GCATATAGGTAATACAAGGTGAAAGTCCGATTGT	4.15	3.2	1.3	0.902	0.296	0.502	0.135	0.993	0.75	0.523
CGTCCAAGGTCGGAGAGGTCAGTGAATGCCGAGT	0.725	1.17	-0.739	-1.35	1.93	4.6	7.89	3.59	1.21	3.76
AGTCAAAATTCATCTAGGTAACGTAAGATATGCT	0.746	2.03	1.05	0.853	0.212	-0.186	0.107	0.122	0.616	0.168
TGAATGAGGTTATAAGGTCAGGGAACGTTGCAAA	2.58	4.37	1.54	1.21	2.82	4.17	0.241	5.68	0.814	3.88
CCTGCTAGGTCATGGTCAGCTAATCTACAGTATG	4.5	4.22	0.0201	0.284	0.79	1.41	0.115	2.34	0.369	3.95
CCTAGCAGGCCAATCCGGGTCACTCAAGGCTTGA	2.27	2.8	-1.26	-0.765	0.726	2.79	-0.246	2.23	-0.442	1.63
ATATGTTGGTTACATCCGGGTCATTCAGGCTATG	1.41	2.24	1.25	1.54	1.46	2.51	1.42	2.55	1.23	1.62
ACTAGTTGGTCAGCTGAGGTCACACGCAATTCGG	1.54	2.63	0.387	0.616	2.87	5.51	1.79	4.68	0.262	3.53
